Among the data in PubChem BioAssay (EPA / NIEHS) are outcome and AC50 values, retold here.

Read-out in assay [1]: Plasminogen activator inhibitor-1 (PAI1), SERPINE1 (gene 5054)
In words: BSK_MyoF_PAI1: BioMAP Diversity Plus: MyoF Assay for Plasminogen activator inhibitor-1 (PAI1) Biomarker Activity (AID 2284256).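 On outcome: PAI-1 protein level measured by ELISA in fibroblast cultures; PAI-1 read 24 h after compound addition.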 The note with it: primary human lung fibroblasts. The procedure, abridged: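 Primary human lung fibroblasts are dosed and incubated 24 h. PAI-1 is then measured by ELISA, while parallel cultures undergo SRB staining for overt cytotoxicity. Increases over DMSO define activity.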

Read-out in assay [2]: Interleukin-8 (IL8), CXCL8 (gene 3576)
Put plainly: BSK_MyoF_IL8: BioMAP Diversity Plus: MyoF Assay for Interleukin-8 (IL8) Biomarker Activity (AID 2284261). The settings on record: primary human lung fibroblasts. Summed up: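 IL-8 levels were measured by ELISA in human lung fibroblasts harvested 24 h after compound addition. Responses were analysed as gain of signal over the DMSO baseline.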

Read-out in assay [3]: Interferon-inducible T-cell alpha chemoattractant (ITAC), CXCL11 (gene 6373)
Put plainly: BSK_hDFCGF_ITAC: BioMAP Diversity Plus: hDFCGF Assay for Interferon-inducible T-cell alpha chemoattractant (ITAC) Biomarker Activity (AID 2284251). The note with it: primary human foreskin fibroblasts. Summed up:
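Chemical dosing of primary human foreskin fibroblast cultures preceded ELISA measurement of I-TAC at 24 h. Response was analysed in the positive direction using DMSO as baseline, while parallel SRB staining measured cytotoxicity.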

Read-out in assay [4]: Plasminogen activator inhibitor-1 (PAI1), SERPINE1 (gene 5054)
In words: BSK_KF3CT_PAI1: BioMAP Diversity Plus: KF3CT Assay for Plasminogen activator inhibitor-1 (PAI1) Biomarker Activity (AID 2284252). The settings on record: primary human keratinocytes with fibroblasts. Summed up:
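Keratinocyte + dermal fibroblast co-culture (human primary); 24 h post-dose; PAI-1 by ELISA; gain-of-signal fit vs DMSO control.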

Read-out in assay [5]: Macrophage Inflammatory Protein-1 Alpha (MIP1a), CCL3 (gene 6348)
In words: BSK_IMphg_MIP1a: BioMAP Diversity Plus: IMphg Assay for Macrophage Inflammatory Protein-1 Alpha (MIP1a) Biomarker Activity (AID 2284255). The note with it: primary human endothelial cells with macrophages. The procedure, abridged:
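MIP-1a protein levels were quantified by ELISA after 24 h treatment of human endothelial cell–macrophage co-cultures, compared with DMSO. Parallel cultures were fixed with TCA and stained with 0.1% SRB to gauge overt cytotoxicity.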

Read-out in another assay: CD69, CD69 (gene 969)
Put plainly: BSK_IMphg_CD69: BioMAP Diversity Plus: IMphg Assay for CD69 Biomarker Activity (AID 2284257). The note with it: primary human endothelial cells with macrophages. Summed up:
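Readout is ELISA for CD69 in primary human venular endothelial cell/macrophage co-culture, taken at 24 h post-dosing. SRB staining of parallel cultures gauged overt cytotoxicity; signal increase versus DMSO defined activity.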

Read-out in assay [6]: Eotaxin 3, CCL26 (gene 10344)
Put plainly: BSK_BF4T_Eotaxin3: BioMAP Diversity Plus: BF4T Assay for Eotaxin 3 Biomarker Activity (AID 2284258). The note with it: primary human bronchial epithelial cells with fibroblasts. The procedure, abridged: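 ELISA measurement of Eotaxin-3 after 24 h chemical exposure in a bronchial epithelial/dermal fibroblast co-culture, with DMSO as baseline. Parallel SRB staining (0.1% SRB after 10% TCA fixation, 560 nm) flagged overt cytotoxicity.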

Read-out in assay [7]: Monocyte Chemoattractant Protein-1 (MCP1), CCL2 (gene 6347)
In words: BSK_BF4T_MCP1: BioMAP Diversity Plus: BF4T Assay for Monocyte Chemoattractant Protein-1 (MCP1) Biomarker Activity (AID 2284259). The settings on record: primary human bronchial epithelial cells with fibroblasts. The procedure, abridged: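 MCP-1 ELISA readout taken 24 h after dosing in the BF4T system (bronchial epithelial cells plus dermal fibroblasts). Parallel SRB total-protein staining flagged cytotoxicity; DMSO served as baseline, positive fitting direction.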

Read-out in assay [8]: Intercellular Adhesion Molecule 1 (ICAM1), ICAM1 (gene 3383)
In words: BSK_BF4T_ICAM1: BioMAP Diversity Plus: BF4T Assay for Intercellular Adhesion Molecule 1 (ICAM1) Biomarker Activity (AID 2284260). The note with it: primary human bronchial epithelial cells with fibroblasts. Summed up:
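ICAM-1 levels measured by ELISA after 24 h chemical treatment of bronchial epithelial cell/dermal fibroblast co-cultures, read against DMSO baseline. Overt cytotoxicity checked in parallel cultures by sulforhodamine B staining.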

Read-out in a further assay: CD90, THY1 (gene 7070)
Put plainly: BSK_BF4T_CD90: BioMAP Diversity Plus: BF4T Assay for CD90 Biomarker Activity (AID 2284262). The settings on record: primary human bronchial epithelial cells with fibroblasts. Summed up: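 CD90 levels by ELISA after 24 h treatment of human bronchial epithelial cell/dermal fibroblast cultures, analysed versus DMSO. Overt cytotoxicity checked in parallel cultures by sulforhodamine B staining.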

SMILES strings stand for the structures. Several values for one entry are separate records, joined by “and”; a condition that tells them apart may be missing. Identical values can stand only once. The source holds several records for some structures; these can differ, active in one and inactive in another. Activity calls are given as the source filed them. How the source made its calls: active means hit-call score of the fitted dose curve at least 0.9, where 1 is the maximum; inactive means score below 0.9.

On to `Cc1ccc(N=Nc2c(O)ccc3ccccc23)c(C)c1`, for which the result in [1] and in [2] was inactive.
Take `Oc1cc2ccccc2cc1O`: the outcome in [1] and in [2] was inactive.
Regarding `O=C(O)C(F)(F)OC(F)(F)C(F)(F)OC(F)(F)C(F)(F)OC(F)(F)C(F)(F)C(F)(F)C(F)(F)F`, the AC50 in assay [3] was 11.1 µM (active) and 11.3 µM (active); in [4], 15.9 µM (active) and 18.7 µM (active); in assay [5], 36.5 µM (active) and 38.3 µM (active); in assay [1], 14.6 µM (active) and 13.3 µM (active); in the assay with CD69, CD69 (gene 969) it was 40.2 µM (active) and 24.2 µM (active); in [6], 7.32 µM (active) and 7.02 µM (active). Also, the AC50 in assay [7] was 7.5 µM (active); in assay [8], 8.19 µM (active) and 7.58 µM (active); in assay [2] it was 46.8 µM (active) and 44.5 µM (active); with CD90, THY1 (gene 7070), 14.6 µM (active). Further, the outcome in [7] is “inactive”; with CD90, THY1 (gene 7070), “inactive”.
`Oc1ccc(Cc2ccccc2O)cc1`: the outcome in assay [3] and in assay [4] was inactive.
In the case of `O=C1NS(=O)(=O)c2ccccc21`, the outcome in assay [3] and in [4] was inactive.
For the compound `NC(=NCCCCCCN=C(N)/N=C(\N)Nc1ccc(Cl)cc1)/N=C(\N)Nc1ccc(Cl)cc1`, the AC50 in assay [1] is 4.43 µM (active); in [2], 5.05 µM (active).
Take `OCC(F)(F)C(F)(F)C(F)(F)C(F)(F)C(F)(F)C(F)(F)C(F)(F)C(F)(F)C(F)(F)C(F)(F)C(F)(F)F`: the outcome in assay [3] is “inactive”; in assay [4], “inactive”; in assay [5], “inactive”; in assay [1], “inactive”; with CD69, CD69 (gene 969), “inactive”; in assay [6] it was “inactive”. Besides, the outcome in [7] is “inactive”; in assay [8] it was “inactive”; in assay [2], “inactive”; with CD90, THY1 (gene 7070) it was “inactive”.
Turning to `O=P(O)(O)CCC(F)(F)C(F)(F)C(F)(F)C(F)(F)C(F)(F)C(F)(F)C(F)(F)C(F)(F)F`, the AC50 was 0.236 µM (active) in assay [3] and 8.05 µM (active) in [6]. The outcome was “inactive” in assay [3]; “inactive” in assay [4]; “inactive” in assay [5]; “inactive” in [1]; “inactive” in the assay with CD69, CD69 (gene 969); “inactive” in [6]. Further, the outcome is “inactive” in assay [7]; “inactive” in [8]; “inactive” in [2]; “inactive” with CD90, THY1 (gene 7070).
As to `CN(Cc1cnc2nc(N)nc(N)c2n1)c1ccc(C(=O)N[C@@H](CCC(=O)O)C(=O)O)cc1`, the outcome in assay [3] was “inactive”; in [4] it was “inactive”; in assay [5], “inactive”; in [1], “inactive”; in the assay with CD69, CD69 (gene 969) it was “inactive”; in [6] it was “inactive”. The outcome was “inactive” in assay [7]; “inactive” in assay [8]; “inactive” in assay [2]; “inactive” with CD90, THY1 (gene 7070).
Take `CCCCCCCCCCCC`: the AC50 in assay [3] was 8.55 µM (active) and 5.79 µM (active); in assay [4] it was 10.4 µM (active) and 10.5 µM (active).
`C=CC(=O)OCCC(F)(F)C(F)(F)C(F)(F)C(F)(F)C(F)(F)C(F)(F)C(F)(F)C(F)(F)F`: the outcome is “inactive” in [3]; “inactive” in [4]; “inactive” in [5]; “inactive” in assay [1]; “inactive” with CD69, CD69 (gene 969); “inactive” in [6]. Further, the outcome in assay [7] is “inactive”; in [8], “inactive”; in assay [2], “inactive”; with CD90, THY1 (gene 7070) it was “inactive”.
Consider `C=CC(=C)CC/C=C(\C)CCC=C(C)C`, for which the result in assay [1] and in assay [2] was inactive.
`O=C(NCc1ncc(C(F)(F)F)cc1Cl)c1c(Cl)cccc1Cl`: the outcome in assay [1] and in assay [2] was inactive.
As for `O=S(=O)(O)C(F)(F)C(F)(F)C(F)(F)C(F)(F)C(F)(F)C(F)(F)C(F)(F)C(F)(F)C(F)(F)C(F)(F)F`, the AC50 was 8.02 µM (active) in assay [3]; 5.78 µM (active) and 2.59 µM (active) in assay [6]. Further, the outcome is “inactive” in assay [3]; “inactive” in assay [4]; “inactive” in assay [5]; “inactive” in assay [1]; “inactive” with CD69, CD69 (gene 969); “inactive” in assay [7]. Further, the outcome was “inactive” in assay [8]; “inactive” in assay [2]; “inactive” with CD90, THY1 (gene 7070).
As to `Oc1c(Cl)cc(Cl)cc1Sc1cc(Cl)cc(Cl)c1O`, the AC50 is 1.25 µM (active) and 1.44 µM (active) in assay [3]; 1.67 µM (active) and 1.83 µM (active) in [4].
As for `O=C(O)CCC(F)(F)C(F)(F)C(F)(F)C(F)(F)C(F)(F)F`, the values for the AC50 in assay [3] and in [5] were 2.04 µM (active) and 835 nM (active), respectively. The outcome in assay [3] is “inactive”; in [4], “inactive”; in assay [5] it was “inactive”; in assay [1] it was “inactive”; with CD69, CD69 (gene 969) it was “inactive”; in [6], “inactive”. Also, the outcome in assay [7] is “inactive”; in [8], “inactive”; in assay [2] it was “inactive”; in the assay with CD90, THY1 (gene 7070) it was “inactive”.
